# Active and inactive are the calls of the source.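 How the source made its calls, unless noted: active means inhibition of the reporter signal at or above 50%; inactive means inhibition below 50%.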
# Legend:
# [1] = inhibitors of TNFa-induced NFkB p65 translocation, primary screen, imaging, HUVEC, MLSMR starter and 10KST1 sets (AID 438;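 active means inhibition above 20% together with a positive visual image hit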;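 further: compound added about 3h40 before a 20 min TNFalpha stimulation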;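 on inhibition: signal is the nuclear over cytoplasmic p65 intensity ratio per well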); settings: HUVEC TNFa-induced p65 nuclear translocation; cell count: measured here: nuclei count (cytotoxicity indicator), at 2.08 µM; inhibition: at 2 µM, stronger effect = higher value, 0% TNFa-plus-vehicle, 100% no-TNFa wells
# [2] = reduction of polyQ htt aggregates in cells – imaging, exon1htt(103Q)mCFP cells, high-content imaging, primary screen (AID 483;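 active means visual image review flags a hit and inhibition of aggregation exceeds 20%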;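 further: compound exposure lasted 3 days before fixation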;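 on nuclei count: percent of the per-plate median nuclei count of sample wells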); settings: exon1htt(103Q)mCFP cell line, aggregate imaging, at 2 µM; inhibition of aggregation: stronger effect = higher value; nuclei count: measured here: cell count, toxicity
# [3] = endothelial E-selectin expression blockers – imaging, HUVEC, immunofluorescence, MLSMR starter and 10KST1 sets, primary screen (AID 487;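 active means visually confirmed hit in the image check and inhibition above 20%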;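 on inhibition: signal is fraction of cell area covered by stained E-selectin grains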;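 on nuclei count: 100% = median nuclei count of all wells on the same plate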); settings: HUVEC TNFalpha-induced E-selectin immunofluorescence imaging, at 2 µM; inhibition: stronger effect = higher value; nuclei count: measured here: cell number, toxicity
# [4] = target: Voltage-gated potassium channel subunit beta-2 (Rattus norvegicus) (UniProt P62483); assay: inhibitors of rat Kvbeta2 reductase activity – biochemical, NADPH fluorescence, primary screen (AID 622;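 active means fluorescence slope higher than the sample average by over 3 SD, cut at about -0.22 in these data, passing the limit was not always enough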;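 further: slope of raw intensity against log time taken from 70 to 1610 s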); settings: recombinant KvBeta, 4-cyanobenzaldehyde reduction, at 10 µM, stronger effect = higher value
# Sequence of Voltage-gated potassium channel subunit beta-2 (Rattus norvegicus) (P62483 whole entry, looked up): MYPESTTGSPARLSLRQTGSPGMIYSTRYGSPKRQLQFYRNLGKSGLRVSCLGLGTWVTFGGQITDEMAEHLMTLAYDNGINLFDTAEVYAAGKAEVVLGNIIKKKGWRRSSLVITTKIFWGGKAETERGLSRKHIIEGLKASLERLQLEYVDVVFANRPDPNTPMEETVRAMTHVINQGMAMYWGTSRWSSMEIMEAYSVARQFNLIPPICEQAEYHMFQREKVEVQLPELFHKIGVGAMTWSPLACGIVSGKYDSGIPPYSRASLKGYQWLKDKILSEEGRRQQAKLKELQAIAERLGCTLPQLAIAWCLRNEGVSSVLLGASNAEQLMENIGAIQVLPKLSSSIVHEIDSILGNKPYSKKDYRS
# [5] = target: Voltage-gated potassium channel subunit beta-2 (Rattus norvegicus) (UniProt P62483); assay: enhancers of rat Kvbeta2 NADPH turnover – biochemical, NADPH fluorescence, primary screen (AID 623;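 active means NADPH fluorescence slope more negative than the mean of all samples by about 3 SD, 99.7% confidence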;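 further: fluorescence intensity change per second fitted from 20 to 320 s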); settings: Recombinant KvBeta, NADPH fluorescence decrease slope, 10 min; at 10 µM; stronger effect = lower value
# [6] = target: Alpha-2C adrenergic receptor (Homo sapiens) (UniProt P18825); assay: compounds altering alpha2C-coupled GIRK flux – cell-based, HEK293 alpha2C/GIRK1/2, thallium flux, primary screen (AID 624;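 active means fluorescence slope after compound addition differing from the mean of all screened samples at 99.7% confidence, in either direction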;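 further: slope of fluorescence ratio to pre-addition baseline per second over 15 to 24 s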); settings: thallium flux BTC fluorescence, at 10 µM, actives lie on both sides
# Sequence of Alpha-2C adrenergic receptor (Homo sapiens) (P18825 whole entry, looked up): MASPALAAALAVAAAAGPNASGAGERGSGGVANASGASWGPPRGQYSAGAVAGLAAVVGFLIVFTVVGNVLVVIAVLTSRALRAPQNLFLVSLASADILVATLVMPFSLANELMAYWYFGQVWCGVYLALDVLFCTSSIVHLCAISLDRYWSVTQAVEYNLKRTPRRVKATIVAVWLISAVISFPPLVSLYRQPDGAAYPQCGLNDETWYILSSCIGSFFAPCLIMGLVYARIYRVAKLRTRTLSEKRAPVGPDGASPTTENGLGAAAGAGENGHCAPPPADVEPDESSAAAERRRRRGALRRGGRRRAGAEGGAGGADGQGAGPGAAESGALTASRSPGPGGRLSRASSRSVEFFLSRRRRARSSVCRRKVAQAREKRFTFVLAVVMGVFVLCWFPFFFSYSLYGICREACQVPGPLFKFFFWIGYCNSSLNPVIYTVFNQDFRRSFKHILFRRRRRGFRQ
# [7] = blockers of RIG-like receptor reporter activation – cell-based, Sendai virus stimulus, luciferase, 10K MLSCN set, TLR/RLR signaling modifier project, primary screen (AID 602276;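 active means inhibition at or above 50% at 10 µM; inactive means inhibition below 50%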;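 further: firefly luciferase from ISG56 promoter only with Renilla not read in this screen; 0% = Sendai virus plus DMSO and 100% = medium plus DMSO without virus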); settings: HEK293 RL24 IRF3 luciferase reporter, at 10 µM, stronger effect = higher value
# [8] = TLR3 IRF3 reporter activation blockers – cell-based, poly I:C stimulus, luciferase, 10K MLSCN set, primary screen (AID 602277); settings: HEK293-TLR3 RL24 IRF3 luciferase reporter, at 10 µM, stronger effect = higher value
SMILES,cell count [1],inhibition [1],inhibition of aggregation [2],nuclei count [2],inhibition [3],nuclei count [3],fluorescence slope [4],NADPH fluorescence slope [5],slope [6],inhibition [7],inhibition [8]
CCOc1cc2[nH]c(=S)n(CC3CCCO3)c(=O)c2cc1OCC (centres undefined),317,-0.5% (inactive),1% (inactive),104%,-51.1% (inactive),115%,-0.491 (inactive),4e-05 (inactive),0.00618 (inactive),-8.82% (inactive),15.8% (inactive)
O=C(NC1CCCCC1)C(c1ccc(Cl)cc1)N(C(=O)c1cnccn1)c1ccc2c(c1)OCO2 (centres undefined),694,3.4% (inactive),21.6% (inactive),93.8%,-87% (inactive),110%,-0.392 (inactive),-3.7e-05 (inactive),0.00597 (inactive),11.2% (inactive),7.2% (inactive)
Cc1ccc2occ(CN3CCN(c4ccccc4)CC3)c(=O)c2c1,258,-0.8% (inactive),14.3% (inactive),81.9%,-17% (inactive),93.3%,-0.454 (inactive),-1.6e-05 (inactive),0.00585 (inactive),15.8% (inactive),18.1% (inactive)
CC(=O)N(CCc1ccccc1C)Cc1cc2cc3c(cc2[nH]c1=O)OCO3,251,12.1% (inactive),1.2% (inactive),86.1%,-68.1% (inactive),116%,-0.592 (inactive),-6.2e-05 (inactive),0.00459 (inactive),8.48% (inactive),15.6% (inactive)
O=C(CN(Cc1cccs1)C(=O)CNS(=O)(=O)c1ccccc1)NCc1ccco1,473,-4.2% (inactive),-5% (inactive),104%,-65.9% (inactive),98.5%,-0.594 (inactive),3.8e-05 (inactive),0.00631 (inactive),-8.34% (inactive),-2.97% (inactive)
O=C(NC1CCCCC1)c1nc2c(nnn2Cc2ccccc2Cl)c(=O)[nH]1,584,8.8% (inactive),17.1% (inactive),85.3%,7.2% (inactive),105%,-0.525 (inactive),-2.9e-05 (inactive),0.0047 (inactive),3.13% (inactive),6.18% (inactive)
COc1cc(NC(=O)CC(C)C)ccc1NC(=O)c1ccco1,612,-6% (inactive),10.4% (inactive),93.3%,44.4% (inactive),47.6%,-0.605 (inactive),1e-05 (inactive),0.00539 (inactive),-64.3% (inactive),-135% (inactive)
CCCn1c(SCC(=O)NCc2ccco2)nc2c1c(=O)n(C)c(=O)n2C,433,-9.2% (inactive),16.5% (inactive),104%,-144% (inactive),160%,-0.379 (inactive),-4.1e-05 (inactive),0.0049 (inactive),16.6% (inactive),10.9% (inactive)
CCOC(=O)Cn1c(S(=O)(=O)Cc2ccccc2)nc2ccccc21,811,5.5% (inactive),-22.5% (inactive),110%,-135% (inactive),127%,-0.579 (inactive),-1.4e-05 (inactive),0.00594 (inactive),9.42% (inactive),30.4% (inactive)
COCc1cc(C)nc(Nc2ccc(C)cc2C)c1C#N,635,-12.3% (inactive),-34.1% (inactive),113%,24.1% (inactive),120%,-0.461 (inactive),5.1e-08 (inactive),0.00615 (inactive),-5.46% (inactive),12.7% (inactive)
COc1ccc(NC(=O)NCCN2C(=O)C3C4C=CC(C4)C3C2=O)cc1 (centres undefined),572,-0.8% (inactive),0.8% (inactive),75.5%,-25.1% (inactive),110%,-0.54 (inactive),-3.1e-05 (inactive),0.00569 (inactive),-29.6% (inactive),-73.3% (inactive)
CCn1c(CNc2ccc(OC)cc2)nnc1SCC(=O)c1ccc(OC)cc1,544,-16.9% (inactive),1.8% (inactive),100%,-101% (inactive),107%,-0.502 (inactive),7.7e-06 (inactive),0.00516 (inactive),10% (inactive),14.7% (inactive)
CCc1ccc(C2CC(c3cccc(OC)c3)n3nc(N)nc3N2)cc1 (centres undefined),528,7.5% (inactive),3.7% (inactive),111%,-40.1% (inactive),104%,-0.599 (inactive),-4e-05 (inactive),0.00641 (inactive),11.5% (inactive),25.7% (inactive)
Cc1csc(NC(=O)CCS(=O)(=O)c2ccc(Br)cc2)n1,721,0% (inactive),-30.9% (inactive),91.7%,5.7% (inactive),115%,-0.609 (inactive),1.8e-05 (inactive),0.00541 (inactive),-20.4% (inactive),-7.68% (inactive)
